The values below come from PubChem BioAssay AID588397 (National Center for Advancing Translational Sciences (NCATS), 2011).

Hit rate of the full screen: of about 1,300 compounds, about 1,000 (77%) were called active. Not shown: some 7% with an inconclusive outcome. The set was probably picked from earlier hits. Some of the results follow. Values without a mark were called inactive. The call rests on the fitted dose curve; in most records, active means well fitted inhibition curve with a large enough effect; inconclusive means small, poorly fitted or top-dose-only effect; inactive means no such curve, though single readings can be large or run the other way.
On the % scale 0 is the no-effect control and ±100 the full control effect; potency means the concentration at half of the fitted maximal effect.

This test can be described thus: qHTS of small molecules that selectively kill Giardia lamblia: Hit Validation.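 Further: viability measured as ATP content by luminescence so killing lowers signal; nearly all actives have a fitted effect of over 65% in size.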 The settings on record: Giardia lamblia trophozoite viability, dose-response; series mostly up to 38.3 µM; activity change, negative = killing: at the top concentration. The source says: Giardia lamblia is a human pathogen afflicting impoverished nations, and the most common cause of outbreaks of diarrhea in the United States. Giardia has been classified by the CDC as a category B bioterrorism organism. The favored anti giardiasis drugs in the US are metronidazole or tinidazole, compounds that have undesirable side effects. Moreover, increasing resistance to drug regimes and recurrence are a concern. It is thus clear that alternative drug treatments are needed.
In a collaboration between the University of Maryland, College Park and the NIH Chemical Genomics Center, a bioluminescence Giardia viability assay based on the trophozoites' ATP content was developed. This assay is suitable for high throughput screening, and miniaturized the assay for compound screening in 1536-well plates. The goal of the project is to screen the Molecular Libraries Small Molecule Repository (MLSMR) for compounds that selectively kill Giardia trophozoites.
NIH Chemical Genomics Center [NCGC]
NIH Molecular Libraries Probe Centers Network [MLPCN]
Assay Submitter (PI): Osnat Herzberg, University of Maryland, College Park, MD.
1. Dispense 2 ul/well media
2. Dispense 23 nl/well compounds
3. Dispense 4 ul/well Giardia trophozoites at a concentration of 100 cells/well
4. Incubate 48 hrs at 37 deg C anaerobically
5. Dispense 4 ul/well ATPLite 1-Step Luminescence assay kit
6. Incubate 15-30 min at room temperature
7. Read luminescence signal on ViewLux plate reader
Turning to `CN1CCN(c2ccc([N+](=O)[O-])c3cccnc23)CC1`, the Potency was 1030 nM (active). Regarding `C[C@H]1C[C@@H](C)C(=O)[C@@H]([C@H](O)CC2CC(=O)NC(=O)C2)C1`, the Potency was 72.9 nM (active). Still for that read-out and setting: the result for `C=CC1CN2CCC1CC2[C@@H](OC(=O)c1ccc(OC)cc1)c1ccnc2ccccc12` (some centres undefined) reads 818 nM (active); that for `Cc1ncc([N+](=O)[O-])n1CCOc1nonc1N`, 1030 nM (active). On to `CN(C)C(=O)Oc1ccc(Br)c2ccccc12`, for which the “activity change, negative = killing” value is 12.9%. Consider `O=[N+]([O-])c1ccc(-c2ccccc2)c([As](=O)(O)O)c1`, for which the Potency was 259 nM (active).

Take `Cc1ccc(-c2nc3c(=O)n(C)c(=O)nc-3n(C)n2)cc1`: the Potency was 103 nM (active).

As for `COC12C(COC(N)=O)C3=C(C(=O)C(C)=C(N)C3=O)N1CC1C2N1C` (centres undefined), the Potency was 5790 nM (active). The same measure, in the same setting: next, `CC(=O)OC[C@]12CCC(C)=C[C@H]1O[C@@H]1[C@H](O)[C@@H](OC(C)=O)[C@@]2(C)[C@]12CO2`: 5160 nM (active).

`Cc1ncc([N+](=O)[O-])n1CCOC(N)=O`: the Potency was 3260 nM (active). Same read-out and setting: next, `COC1/C=C/C=C(\C)Cc2cc(O)c(Cl)c(c2)N(C)C(=O)CC(OC(=O)C(C)C)C2(C)OC2C(C)C2CC1(O)NC(=O)O2` (centres undefined): 460 nM (active). Still for that read-out and setting: the result for `CC1CC(C)CC(C)C(O)C(C#N)=CC=CCC(C2CCCC2C(=O)O)OC(=O)CC(O)C(C)C1` (centres undefined) reads 326 nM (active); that for `O=c1c2ccccc2nc(/C=C/c2ccc([N+](=O)[O-])o2)n1-c1ccc(O)cc1`, 290 nM (active); that for `COC(/C(C)=C/C=C/C(C)=C/c1coc(C)n1)C(C)C1CC(O)C2(C)OC2C=CC(C)C2CC(CC(=O)O2)CC2OC2C(=O)O1` (centres undefined), 23.1 nM (active). Same read-out and setting: the result for `CC1=C(N2CC2)C(=O)C(CO)=C(N2CC2)C1=O` reads 115 nM (active); that for `CNC(=O)Oc1cccc(-c2cn3cc(Cl)ccc3n2)c1`, 2050 nM (active). With `CC1CC(C)(O)CC(C(O)CC2CC(=O)NC(=O)C2)C1=O` (centres undefined), the Potency was 146 nM (active).

For the compound `CC(=O)OC1(C)CC(C)C(=O)C(C(O)CC2CC(=O)NC(=O)C2)C1` (centres undefined), the Potency was 18.3 nM (active). Turning to `[Hg+][c]1ccccc1`, the Potency is 4100 nM (active). The same measure, in the same setting: next, `Cc1nc2ccccc2c(=O)n1-c1cc([N+](=O)[O-])cc([N+](=O)[O-])c1`: 10300 nM (active); `O=[N+]([O-])c1oc2ccc3ccccc3c2c1CCO`: 51.6 nM (active). Same read-out and setting: next, `COC(=O)c1nc(-c2ccc3c(n2)C(=O)C(N)=C(OC)C3=O)c(N)c(-c2ccc(OC)c(OC)c2O)c1C`: 2590 nM (active). `O=[N+]([O-])c1cc([As](=O)(O)O)ccc1O`: the Potency is 5790 nM (active).

Regarding `CC1CN(c2ccc([N+](=O)[O-])c3cccnc23)CC(C)N1` (centres undefined), the Potency is 1300 nM (active). The same measure, in the same setting: next, `Cc1cc([N+](=O)[O-])c2ccccc2[n+]1[O-]`: 206 nM (active); `CC1Oc2cc3c(-c4c(O)cc(O)c5c(O)c6c(cc45)OC(C)C(C)C6=O)c(O)cc(O)c3c(O)c2C(=O)C1C` (centres undefined): 1030 nM (active). On to `CCn1nc(/C=C/c2ccccc2)nc2c(=O)n(C)c(=O)nc1-2`, for which the Potency was 146 nM (active). `CCOC(=O)C1CCCN(c2ccc([N+](=O)[O-])c3nonc23)C1` (centres undefined): the Potency is 1160 nM (active). Same read-out and setting: next, `c1ccc2c(c1)[I+]c1ccccc1-2`: 146 nM (active). `CC(C)(O)C1C2OC(=O)C1C1(O)CC3OC34C(=O)OC2C14C` (centres undefined): the “activity change, negative = killing” value was 2.07%. Regarding `Cc1nnc2ccc(-c3cccc(C(F)(F)F)c3)nn12`, the “activity change, negative = killing” value was -28.2%.

For the compound `CN(c1ccccc1)c1ccc([N+](=O)[O-])c2nonc12`, the Potency was 410 nM (active). The same measure, in the same setting: the result for `Cc1cccc(-n2c(/C=C/c3ccc([N+](=O)[O-])o3)nc3ccccc3c2=O)c1` reads 1630 nM (active); that for `CN1CCCN(c2ccc([N+](=O)[O-])nc2)CC1`, 6500 nM (active). Take `O=[N+]([O-])c1cc([As](=O)(O)c2ccc(O)c([N+](=O)[O-])c2)ccc1O`: the Potency is 818 nM (active).

Consider `Cc1nc2c(=O)n(C)c(=O)nc-2n(C)n1`, for which the Potency was 259 nM (active).

Consider `C[N+]12CCC(CC1)C(=C(c1ccccc1)c1ccccc1)C2`, for which the “activity change, negative = killing” value was -5.4%. On the same count and under the same terms, the result for `Fc1ccc(C2NCCc3[nH]cnc32)cc1` (centres undefined) reads 10.2%; that for `CCCCn1c(=O)c(C(=O)NCc2ccccc2OC)c(O)c2ccccc21`, -4.32%. On to `COC(COC(N)=O)C1=C(N2CC2)C(=O)C(C)=C(N2CC2)C1=O` (centres undefined), for which the Potency was 729 nM (active).

Take `NN=C(N)N`: the “activity change, negative = killing” value was -24.8%.

`O=[N+]([O-])c1ccc(O)c([N+](=O)[O-])c1`: the Potency was 2310 nM (active). Still for that read-out and setting: the result for `Cn1nc(-c2ccccc2)nc2c(=O)n(C)c(=O)nc1-2` reads 163 nM (active).

For the compound `COc1ccc(CC2NCC(O)C2OC(C)=O)cc1` (centres undefined), the Potency is 1030 nM (active). For the compound `O=c1c2ccccc2nc(/C=C/c2ccc(O)cc2)n1-c1cccc(O)c1`, the “activity change, negative = killing” value was -17.3%. Consider `C[C@@H]1C[C@@H]([C@H](O)CC2CC(=O)NC(=O)C2)C(=O)[C@@H](C)C1`, for which the Potency was 183 nM (active). On to `Cc1ccc(C(c2nnnn2Cc2ccccc2)N2CC=C(c3ccc(F)cc3)CC2)cc1` (centres undefined), for which the “activity change, negative = killing” value was 6.65%.

`ClCCOCCCl`: the “activity change, negative = killing” value was -5.76%. With `COc1ccc(C[C@H]2NC[C@H](O)[C@H]2OC(C)=O)cc1`, the Potency was 650 nM (active). For the compound `COC(=O)C12OCC34C(CC5C(C)=C(O)C(=O)CC5(C)C3C(O)C1O)OC(=O)C(OC(=O)/C=C(\C)C(C)C)C24` (centres undefined), the Potency is 579 nM (active). For the compound `CCOc1ccc(-c2cc(C(=O)N3CCC4(CC3)OCCO4)c3ccccc3n2)cc1`, the Potency is 7290 nM (active). Same read-out and setting: next, `COc1ccc(OC(=O)N2C/C(=C/c3ccccc3)C(=O)/C(=C\c3ccccc3)C2)cc1`: 1160 nM (active); `NC(=O)c1cc(N2CC2)c([N+](=O)[O-])cc1[N+](=O)[O-]`: 650 nM (active); `c1ccc2c(c1)[IH]c1ccccc1-2`: 460 nM (active).
